# The list is not random: actives were taken first. Their share in the collection is about 4.3%.
# NR3A LBD binder: binders of NR3A ligand-binding domain, primary screen, biophysical, differential scanning fluorimetry, uHTS; Glutamate receptor ionotropic, NMDA 3A (GRIN3A) ligand-binding domain; NR3A LBD differential scanning fluorimetry, Tm shift; 0% = protein alone, 100% = glycine-bound protein; Tm shift relative to glycine control, % at 25 µM; 340,000 compounds, 2.5% hits;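 active = melting temperature shift of at least 10% of the positive control shift, at one fixed dose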
# HGIII-sPLA2 inh: human group III sPLA2 inhibitors, primary screen, biochemical, QFRET, BODIPY PC-A2 liposome substrate; Group 3 secretory phospholipase A2 (Homo sapiens), Q9NZ20; QFRET BODIPY PC-A2 liposome hydrolysis, fluorescence; inhibition, % at 12.2 µM; 370,000 compounds, 0.56% hits; AID 743126, 2013;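 active = inhibition above mean plus 3 SD of compounds lying within the high and low control bounds, cut at about 19% in these data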;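 also: 0% = median of test compound wells and 100% = no enzyme DMSO wells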
# FAS-TE inh: FAS thioesterase domain inhibitors, primary screen, biochemical, fluorescence intensity, uHTS | AID 602261, 2012 | recombinant FAS-TE, OMFH fluorogenic substrate, fluorescence endpoint | 360,000 compounds, 0.67% hits | Fatty acid synthase (Homo sapiens), P49327 | inhibition, % at 15 µM;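 active = compounds whose normalised, plate-corrected inhibition of enzyme fluorescence in the single-dose primary screen is 50% or more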;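 also: 0% = DMSO with enzyme and 100% = substrate without enzyme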
# ADAM10 inh: human ADAM10 inhibitors, primary screen, biochemical, QFRET, HTS. Disintegrin and metalloproteinase domain-containing protein 10 (Homo sapiens), O14672. recombinant ADAM10, EDANS/DABCYL FRET peptide cleavage, 3 h. inhibition, % at 7 µM. 370,000 compounds, 0.62% hits. AID 720582, 2013;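 active = inhibition above a per-campaign cutoff equal to the mean of compounds falling between control-based bounds plus 3 SD, cut at about 20% in these data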;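 also: 0% = DMSO wells while the 100% control is not disclosed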
# Target sequence (O14672 214-748 limits assumed): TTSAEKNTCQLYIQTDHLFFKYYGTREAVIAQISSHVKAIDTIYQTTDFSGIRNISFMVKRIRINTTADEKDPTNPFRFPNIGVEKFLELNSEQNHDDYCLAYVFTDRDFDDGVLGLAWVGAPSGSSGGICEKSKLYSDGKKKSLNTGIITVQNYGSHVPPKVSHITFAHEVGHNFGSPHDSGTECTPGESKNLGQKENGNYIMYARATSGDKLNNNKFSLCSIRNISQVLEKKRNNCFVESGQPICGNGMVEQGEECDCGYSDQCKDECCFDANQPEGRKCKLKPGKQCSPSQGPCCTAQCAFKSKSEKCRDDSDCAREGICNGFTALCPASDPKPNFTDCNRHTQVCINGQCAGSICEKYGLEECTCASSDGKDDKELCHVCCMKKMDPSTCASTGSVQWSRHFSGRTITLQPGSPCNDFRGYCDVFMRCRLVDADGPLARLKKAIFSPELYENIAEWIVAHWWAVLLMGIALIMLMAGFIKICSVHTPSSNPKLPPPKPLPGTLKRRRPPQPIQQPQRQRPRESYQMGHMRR
# ADAM17 inh: ADAM17 inhibitors, primary screen, biochemical, QFRET | Disintegrin and metalloproteinase domain-containing protein 17 (Homo sapiens), P78536 | recombinant ADAM17, EDANS/DABCYL FRET peptide cleavage | inhibition, % at 6.95 µM | 370,000 compounds, 0.83% hits;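 active = inhibition above the mean of compounds lying between control limits plus 3 SD, set per campaign, cut at about 8.5% in these data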;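 also: 0% = DMSO-only wells as the low control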
# FAS-TE conf: FAS thioesterase domain inhibitors, confirmation, biochemical, fluorescence intensity, single concentration; inhibition, % at 15 µM; AID 624325, 2012; shares compounds with FAS-TE inh; 2,300 compounds, 45% hits; recombinant FAS-TE, OMFH fluorogenic substrate;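 active = compounds inhibiting the enzyme by at least 50% at 15 µM in any one of the replicates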;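 also: 0% = enzyme with DMSO only and 100% = wells lacking enzyme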
# ADAM10 confirm: human ADAM10 inhibitors, confirmation, biochemical, QFRET, triplicate; shares compounds with ADAM10 inh; ADAM10 QFRET peptide cleavage, EDANS fluorescence; inhibition, % at 6.95 µM; 2,100 compounds, 1% hits; AID 743208, 2013;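 active = inhibition above about 20% chosen separately for each screening run, limit read from the data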;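 also: 0% = DMSO wells and 100% = marimastat wells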
# ADAM17 ctr: ADAM17 inhibitors, counter-screen for ADAM10 exosite inhibitor project, biochemical, QFRET, high throughput. shares compounds with ADAM10 inh. 2,100 compounds, 0.5% hits. ADAM17 QFRET peptide cleavage, EDANS fluorescence. inhibition, % at 6.95 µM. AID 743214, 2013;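 active = mean triplicate inhibition above the solvent-only control wells' mean plus 3 SD, cut at about 12% in these data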;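 also: 0% = DMSO wells and 100% = marimastat wells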
# Starred values were filed as active, the others as inactive; i = inactive; . = not tested or not shown.
SMILES,NR3A LBD binder,HGIII-sPLA2 inh,FAS-TE inh,ADAM10 inh,ADAM17 inh,FAS-TE conf,others
Cc1ccc(S(=O)(=O)N2C[C@H]3C(=O)C[C@@H]4C(=O)N(c5ccccc5)C(=O)[C@@H]4[C@@H]3C[C@H]2c2cccc(Cl)c2)cc1,.,-2,85*,-8,-4,1,
COc1ccc(NC(=O)c2nc[nH]c2C(=O)N[C@H](C)c2ccccc2)cc1,-16,0,56*,14,6,50*,
Cc1ccc(S(=O)(=O)N2C[C@H]3C(=O)C[C@@H]4C(=O)N(c5ccccc5)C(=O)[C@@H]4[C@@H]3C[C@H]2c2cccs2)cc1,.,-17,70*,1,-2,46,
COc1ccccc1NC(=O)c1ccc(CN(c2cc(Cl)ccc2C)S(=O)(=O)c2ccccc2)cc1,0,-5,21,4,-1,.,
CCOC1=C2[C@@H](CN(S(=O)(=O)c3ccc(C)cc3)[C@H]2c2ccccc2F)[C@H]2C(=O)N(C3CCCCC3)C(=O)[C@H]2C1,.,0,72*,-7,-3,23,
CCN(CC)C(=O)CC[C@H]1CC[C@]2(CCCN(Cc3ccccn3)C2)O1,.,8,.,-1,2,.,
C#CCOCCOCCOCCNc1nc(N2CCN(C(=O)[C@H](CCCCN)n3cc(CN)nn3)CC2)nc(N2CCN(C(=O)[C@H](CCCCN)n3cc([C@@H](N)[C@H](C)CC)nn3)CC2)n1,1,-1,-9,-2,-3,.,
CCN1C(=O)[C@H]2[C@@H](c3ccc(-c4ccc(OC)cc4)c(OC)c3)N[C@@](Cc3ccccc3)(C(=O)OC)[C@H]2C1=O,0,-1,52*,-11,-1,23,
Cc1[nH]n2c(=O)cc(-c3ccc([N+](=O)[O-])cc3)nc2c1-c1ccccc1,14*,-5,59*,23*,8,77*,ADAM10 confirm=2;ADAM17 ctr=1
CCOC(=O)C1=C(C)Nc2ccccc2N/C1=N\S(=O)(=O)c1cccc(Cl)c1,-3,-1,-3,-6,-1,.,
COc1ccc(N2C(=O)NC3CC2(C)Oc2ccc(Br)cc23)cc1OC (configuration not stated),-1,-5,59*,12,-3,74*,
COc1ccc(S(=O)(=O)N(C)C[C@H]2OCCCC[C@H](C)Oc3ccc(NC(=O)Nc4ccc(F)cc4)cc3C(=O)N([C@H](C)CO)C[C@H]2C)cc1,.,-34,32,14,7,.,
O=C1/C(=C/c2cccs2)SC(=S)N1CCCC(=O)N(CCO)c1ccccc1,4,2,8,24*,1,.,ADAM10 confirm=0;ADAM17 ctr=1
COc1cc2c(-c3ccc4cc[nH]c4c3)c(-c3ccc(C#N)cc3)oc(=O)c2cc1OC,1,-11,67*,-174,-49,11,
COCCN1C(=O)C2=C(C1=O)C1N(C)c3ccccc3[C@@]13C[C@@H](CO)N(C(=O)CCC(=O)OC)C3=N2 (some centres not stated),.,-3,.,-4,-2,.,
CN(C)Cc1c(C(=O)N/N=C/c2cccc(OCc3ccccc3)c2)nnn1-c1nonc1N,5,-3,-22,-5,-3,.,
Cc1cc(C)c(Cn2cnc(-c3ccc([N+](=O)[O-])cc3)c2)c(C)c1,-4,-2,54*,29*,-16,53*,ADAM10 confirm=4;ADAM17 ctr=1
O=C1OCCN1C(=O)[C@H]1[C@H](c2ccc(Cl)cc2)C(c2cccc(Cl)c2)=NN1c1ccccc1,17*,.,94*,.,.,7,
